Results as given in PubChem BioAssay (EPA / NIEHS).
Calls of active or inactive are those of the source. The calls were made as follows: active = hit-call score of the fitted dose curve at least 0.9, where 1 is the maximum; inactive = score below 0.9.

read-out: Epidermal growth factor receptor (EGFR), EGFR (gene 1956); experiment: BSK_hDFCGF_EGFR: BioMAP Diversity Plus: hDFCGF Assay for Epidermal growth factor receptor (EGFR) Biomarker Activity (AID 2283057); details: primary human foreskin fibroblasts; actives raise or lower the signal
Method: BSK_hDFCGF is a cell-based, multiplexed-readout assay that uses foreskin fibroblast, a human skin primary cell, with measurements taken at 24 hours after chemical dosing in a 96-well plate.BSK_hDFCGF_EGFR is an assay component measured in the BSK_hDFCGF assay. It measures EGFR antibody related to regulation of gene expression using ELISA technology.Data from the assay component BSK_hDFCGF_EGFR was analyzed into 1 assay endpoint. This assay endpoint, BSK_hDFCGF_EGFR, was analyzed with bidirectional fitting relative to DMSO as the negative control and baseline of activity. Using a type of binding reporter, gain or loss-of-signal activity can be used to understand changes in the signaling as they relate to the gene EGFR. Furthermore, this assay endpoint can be referred to as a primary readout, because this assay has produced multiple assay endpoints where this one serves a signaling function. To generalize the intended target to other relatable targets, this assay endpoint is annotated to the kinase intended target family, where the subfamily is receptor tyrosine kinase.
The levels of cell surface (or secreted, indicated by the prefix "s") biomarker endpoints were measured by ELISA. Overt cytotoxicity to cells in confluent adherent cultures (all systems other than the BT system) was assessed by measuring total protein levels using sulforhodamine B (SRB) staining in parallel cultures at the time of biomarker measurements, indicated as SRB endpoints. For proliferation assays for adherent cell types, individual cell types are cultured at sub-confluence and relative cell numbers quantified by SRB staining at time points optimized for each system (48 h: 3C and CASM3C systems; 72 h: BT and HDF3CGF systems; 96 h: SAg system). SRB was performed by staining cells with 0.1% SRB after fixation with 10% TCA and reading wells at 560 nm.Viability and proliferation of PBMC (T cells) was quantified by Alamar Blue reduction for the SAg and BT systems. For PBMC viability (referred to as PBMC Cytotoxicity within the assay endpoint names), cells were plated (75,000/well in a 96-well plate) and then chemical samples added for 1 h before addition of activators, SEB and TSST-1 (20 ng/mL final concentration each). Cells were incubated for 90 h. Then, Alamar Blue (20 uL/well) (Invitrogen, Cat DAL1100) was added for 6 h, and the plates were read with a fluorescence microplate reader at 546/580 nm (excitation/emission). For PBMC proliferation, cells were plated and activated as above but incubated for only 16 h prior to addition of Alamar Blue. Plates were read after 6 h.

| SMILES | outcome | AC50 |
| --- | --- | --- |
| Cc1c([N+](=O)[O-])cc2c(c1[N+](=O)[O-])C(C)(C)CC2(C)C | inactive |  |
| CCOP(=S)(OCC)SCSCC | inactive |  |
| CCOS(=O)(=O)OCC | inactive |  |
| CCOc1ccc(C(C)(C)COCc2cccc(Oc3ccccc3)c2)cc1 | inactive |  |
| O=P(Oc1ccccc1)(Oc1ccccc1)Oc1ccccc1 | inactive |  |
| O=C(O)C=CC(F)(C(F)(F)F)C(F)(F)F | inactive |  |
| O=P1(N(CCCl)CCCl)NCCCO1 (stereo not given) | inactive |  |
| O=C(O)C(Cl)Cl | inactive |  |
| CCCCN(CCCC)SN(C)C(=O)Oc1cccc2c1OC(C)(C)C2 | inactive |  |
| Nc1ccc(Cl)cc1 | inactive |  |
| ClC(Cl)c1ccccc1 | inactive |  |
| O=[N+]([O-])c1ccc(Cl)c(Cl)c1 | inactive |  |
| CC(C)(C)c1ccc(O)cc1 | inactive |  |
| Cc1ccc(N)cc1N | inactive |  |
| CCOP(=S)(OCC)SCSc1ccc(Cl)cc1 | inactive |  |
| C=CC(=O)OCC(F)(F)C(F)F | inactive |  |
| COP(N)(=S)OC | inactive |  |
| FC(F)(F)C(F)(C(F)(F)F)C(F)(F)C(F)(F)CC1CO1 (stereo not given) | inactive |  |
| CSC(C)(C)C=NO | inactive |  |
| Nc1ccc([N+](=O)[O-])cc1Cl | inactive |  |

| SMILES | outcome | AC50 |
| --- | --- | --- |
| Cc1ccc2c(c1N)C(=O)c1ccccc1C2=O | inactive |  |
| N#Cc1c(-c2ccc(Cl)cc2)[nH]c(C(F)(F)F)c1Br | inactive |  |
| CCCCC(CC)COC(=O)c1c(Br)c(Br)c(Br)c(Br)c1C(=O)OCC(CC)CCCC (stereo not given) | inactive |  |
| O=C(O)C(F)(OC(F)(F)C(F)(F)C(F)(F)F)C(F)(F)F (stereo not given) | inactive |  |
| c1ccc(OP(Oc2ccccc2)Oc2ccccc2)cc1 | inactive |  |
| Cc1ccc(O)cc1C | inactive |  |
| OCC(F)(F)OC(F)(F)C(F)(F)OC(F)(F)CO | inactive |  |
| CCCN(CCC)c1c([N+](=O)[O-])cc(C(C)C)cc1[N+](=O)[O-] |  | 20 µM (active) |
| c1ccc2c(c1)sc1ccccc12 | inactive |  |
| Nc1cc2c3c(c1)C(c1ccccc1)=N[C@@H](NC(=O)c1cccnc1)C(=O)N3CC2 | inactive |  |
| O=C(O)C1C(C(=O)O)C2(Cl)C(Cl)=C(Cl)C1(Cl)C2(Cl)Cl (stereo not given) | inactive |  |
| CCC1(c2ccccc2)C(=O)N=C(O)NC1=O (stereo not given) | inactive |  |
| CC(C)(C)c1ccccc1OP(=O)(Oc1ccccc1)Oc1ccccc1 |  | 13.5 µM (active) |
| CCOP(=S)(Oc1ccc([N+](=O)[O-])cc1)c1ccccc1 (stereo not given) | inactive |  |
| O=C(O)C(F)(F)C(F)(F)C(=O)O | inactive |  |
| CCOC(=O)c1ccccc1C(=O)OCC | inactive |  |
| ClC1=C(Cl)C2(Cl)C3C(Cl)C(Cl)CC3C1(Cl)C2(Cl)Cl (stereo not given) | inactive |  |
| CC(Cl)(Cl)C(=O)O | inactive |  |
| CC(O)C(F)(F)C(F)(F)F (stereo not given) | inactive |  |
| CC(Cl)CN(C)C (stereo not given) | inactive |  |
